{
  "source": "PubChem BioAssay (NCATS)",
  "note": "Results filed as inconclusive are left out. A call without a number means that no potency is given here. Calls of active or inactive are those of the source. The call rests on the fitted dose curve; in most records, active means well fitted inhibition curve with a large enough effect; inconclusive means small, poorly fitted or top-dose-only effect; inactive means flat fitted curve, though single readings scatter.",
  "data": [
    {"tested_on": "CP238", "assay": "qHTS profiling for inhibitors of Plasmodium falciparum proliferation (AID 504749); further: nearly all actives have a fitted effect of over 60% in size", "conditions": "P. falciparum in erythrocytes, SYBR Green DNA, 72 h; series mostly up to 28.7 µM", "method_in_brief": "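Three-day growth assay of blood-stage parasites in erythrocytes (0.3% parasitemia, 2.5% hematocrit) at 37 C, 5% CO2, quantified by SYBR Green DNA staining after overnight detergent lysis.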", "values": [
      {"smiles": "O=C(O)Cc1ccc(CCNS(=O)(=O)c2ccc(Cl)cc2)cc1", "Potency": "inactive"},
      {"smiles": "NS(=O)(=O)c1ccc(NC(=O)CCC(=O)O)cc1", "Potency": "inactive"},
      {"smiles": "C=CCSCC1Nc2cc(Cl)c(S(N)(=O)=O)cc2S(=O)(=O)N1", "note": "(centres undefined)", "Potency": "inactive"},
      {"smiles": "Cc1cccc(C)c1NC(=O)CC12CCCN1CCC2", "Potency": "inactive"},
      {"smiles": "CC(=O)Nc1cccc(O)c1", "Potency": "inactive"},
      {"smiles": "CNCc1ccccc1", "Potency": "inactive"},
      {"smiles": "COc1ccc(C(=O)NCc2ccc(OCCN(C)C)cc2)cc1OC", "Potency": "inactive"},
      {"smiles": "C=CCNC(N)=S", "Potency": "inactive"},
      {"smiles": "NS(=O)(=O)c1cc(-c2nn[nH]n2)c(NCc2cccs2)cc1Cl", "Potency": "inactive"},
      {"smiles": "CCOc1ccc(C(=O)OCCN(CC)CC)cc1", "Potency": "inactive"},
      {"smiles": "Cc1c(N(C)C)c(=O)n(-c2ccccc2)n1C", "Potency": "inactive"},
      {"smiles": "CCc1cccc(CC)c1NC(=O)CN(CC(=O)O)CC(=O)O", "Potency": "inactive"},
      {"smiles": "COC(=O)c1cccnc1", "Potency": "inactive"},
      {"smiles": "Cc1ccc(S(=O)(=O)NC(=O)NC2CCCCCCC2)cc1", "Potency": "inactive"},
      {"smiles": "CCCCCCCCCCCCCCCCC(C(=O)O)C(O)(CC(=O)O)C(=O)O", "note": "(centres undefined)", "Potency": "inactive"},
      {"smiles": "Cn1c(=O)c2c(ncn2CCO)n(C)c1=O", "Potency": "inactive"},
      {"smiles": "CCCC(O)C(CC)CO", "note": "(centres undefined)", "Potency": "inactive"},
      {"smiles": "CCCCCC(N)=O", "Potency": "inactive"},
      {"smiles": "O=C(O)c1ccc[n+]([O-])c1", "Potency": "inactive"},
      {"smiles": "CC(CSC(=O)c1ccccc1)C(=O)N1C[C@@H](Sc2ccccc2)C[C@H]1C(=O)O", "note": "(some centres undefined)", "Potency": "inactive"},
      {"smiles": "CCOc1cc(NC(C)=O)ccc1C(=O)OC", "Potency": "inactive"},
      {"smiles": "C[C@@H](N)C(=O)O", "Potency": "inactive"},
      {"smiles": "NS(=O)(=O)c1cc2c(cc1C(F)(F)F)NCNS2(=O)=O", "Potency": "inactive"},
      {"smiles": "NC(=O)NS(=O)(=O)c1ccc(N)cc1", "Potency": "inactive"}
    ]}
  ]
}
